Measurements published in PubChem BioAssay AID1347055 (National Center for Advancing Translational Sciences (NCATS), 2019).
Among all 54,000 compounds or so, about 120 (0.22%) were called active. Another 8% or so got no clear call; they are omitted. This is one part of a sample in which actives are shown more often than they occur. Unmarked numbers belong to inactive results. Calls follow the shape of the dose curve; as a rule, active = well fitted inhibition curve with a large enough effect; inconclusive = small, poorly fitted or top-dose-only effect, or effect the other way; inactive = flat fitted curve, though single readings scatter.

target: Fumarate hydratase, mitochondrial (Homo sapiens) (UniProt P07954); assay: Identification of activators of human fumarate hydratase by quantitative high-throughput screening; details: FH coupled MDH/diaphorase resazurin fluorescence, 15 min; series mostly up to 79.9 µM; activity change, negative = inhibition: at the top concentration; also: the screen sought activators but most active calls are inhibition curves; nearly all actives have a fitted effect of over 45% in size
Sequence (P07954 whole entry, looked up): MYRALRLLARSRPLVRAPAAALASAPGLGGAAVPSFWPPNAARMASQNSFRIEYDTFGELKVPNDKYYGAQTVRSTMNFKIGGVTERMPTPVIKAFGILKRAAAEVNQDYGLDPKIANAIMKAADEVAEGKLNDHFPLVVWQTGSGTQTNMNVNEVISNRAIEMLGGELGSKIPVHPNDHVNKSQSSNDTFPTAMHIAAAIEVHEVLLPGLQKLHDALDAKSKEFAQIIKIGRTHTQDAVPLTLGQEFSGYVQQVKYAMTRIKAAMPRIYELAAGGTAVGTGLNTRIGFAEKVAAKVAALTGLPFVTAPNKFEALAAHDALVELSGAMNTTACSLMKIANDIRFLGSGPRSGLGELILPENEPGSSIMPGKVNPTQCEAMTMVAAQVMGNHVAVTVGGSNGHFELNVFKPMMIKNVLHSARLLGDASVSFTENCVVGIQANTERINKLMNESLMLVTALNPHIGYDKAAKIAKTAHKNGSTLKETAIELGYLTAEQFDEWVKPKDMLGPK
Text: Fumarate hydratase (FH) is a metabolic enzyme that is part of the Krebs-cycle, and reversibly catalyzes the hydration of fumarate to malate. Mutations of the FH gene have been associated with fumarate hydratase deficiency (FHD), hereditary leiomyomatosis, renal cell cancer (HLRCC), and other diseases. Currently there are no high-quality small molecule probes for studying human fumarate hydratase. To address this, we developed a quantitative high throughput screening (qHTS) FH assay and screened a total of 57,037 compounds in dose-response. While no inhibitors of FH were confirmed, a series of phenyl-pyrrolo-pyrimidine-diones (12 compounds) were identified as activators of human fumarate hydratase. […] The binding of two compounds from the series to human fumarate hydratase was confirmed by microscale thermophoresis. The low hit rate in this screening campaign confirmed that FH is a "tough target" to modulate, and the small molecule activators of human fumarate hydratase reported here may serve as a starting point for further optimization and development into cellular probes of human FH and potential drug candidates.
For primary high-throughput screen, 3 ul of FH solution (containing 13.33nM human fumarate hydratase, 13.33IU/ml malic dehydrogenase, 0.2mM NAD, 0.067mg/ml diaphorase and 0.067mM resazurin in the assay buffer (50 mM Tris pH 8.0, 5 mM MgCl2, 0.01% Brij 3) was dispensed into each well in a black solid bottom 1536-well assay plate (Greiner Bio-One) using a BioRAPTR FRD dispenser (Beckman Coulter, Brea, CA). A 1536-well pintool dispenser outfitted with 20 nl pins (Wako Automation, San Diego, CA) was used to transfer 20 nL of DMSO-solubilized compound (Cherrypick plates) to each 1536-well assay plate. Each compound was screened at five concentrations: 15 nM, 151 nM, 1.5 uM, 15.4 uM, 76.9 uM. Following compound transfer, plates were incubated in room temperature for 10 minutes. 1 uL of substrate solution containing fumaric acid (160 uM) was dispensed via BioRAPTR FRD to initiate the reaction. Plates were immediately transferred to a ViewLux microplate imager (PerkinElmer, Waltham, MA), and any resulting resorufin fluorescence was measured (exitation/emission, 525/598 nm) at 0 and 15 minutes. The exposure time is 1 second. Fluorescence from each well was normalized using enzyme-free and DMSO-treated control wells on each plate, and changes in fluorescence (delta RFU) were calculated using the difference in fluorescent signal for each well at 15 minutes versus 0 minutes.
% is scaled to controls: 0 for no effect and ±100 for the full control effect; potency is read from the fitted curve at half-maximal effect.

Going from CCOC(=O)CNc1nc2ccccc2n2c(C)nnc12 to CCOCCCNC(=O)c1cn(CC(C)C)c(=O)c2c1c1ccccc1n2C, the “activity change, negative = inhibition” value falls from -4.82% to -9.65%.

Going from Cc1cc(C)c2sc(NC(=O)c3ccc(S(=O)(=O)N4CCCC4)cc3)nc2c1 to CC(=O)N1c2ccc(S(=O)(=O)N3CCCCCC3)cc2CC1C(=O)NCc1ccccc1C (stereo not given), the “activity change, negative = inhibition” value falls from 3.95% to 1.03%.

Compared with Cc1cc(C)c(-n2cc(C)c3c(Cl)nc(C)nc32)c(C)c1, CCOC(=O)c1c(C)n(S(=O)(=O)c2ccc(C)cc2C)c2ccc(NS(=O)(=O)c3ccc(C)cc3C)cc12 is higher in “activity change, negative = inhibition” value: -2.66% for the first, -0.0866% for the second.

Compared with CNC(=O)c1ccc(-c2nc(CN3CCc4ccccc43)c(C)o2)cc1, O=C(Nc1ccc2nc(SCC(=O)N3CCCc4ccccc43)sc2c1)c1ccc(Cl)cc1 is higher in “activity change, negative = inhibition” value: -16.3% for the first, -13.7% for the second.

Compared with COc1cc(OC)c(NC(=O)c2ccc(Cc3cc4c(cc3C)C(C)(C)CCC4(C)C)o2)c(OC)c1, COc1ccc(NC(=O)c2ccc3nc(CCc4ccccc4)oc3c2)c(OC)c1 is higher in “activity change, negative = inhibition” value: -27.2% for the first, -4.07% for the second.

Compared with COc1ccccc1-c1c[nH]c2ncc(-c3cncc(C(=O)N(C)C)c3)cc12, CCOc1ccccc1NC(=O)Cn1c2ncccc2c(=O)n1-c1ccc(C)c(C)c1 is lower in “activity change, negative = inhibition” value: 3% for the first, -3.35% for the second.

First: CN(Cc1ccccc1)C(=O)CCS(=O)(=O)c1cc(Br)cc2c1N(C(=O)C1CC1)CC2
Second: CN1CCCC1Cc1c[nH]c2ccc(CCS(=O)(=O)c3ccccc3)cc12 (stereo not given)
The “activity change, negative = inhibition” value of the first is higher: -0.325% for the first, -2.48% for the second.

Compared with CC1CCC2C(C(=O)O)=CC3C(O)C(C)(C)CC123 (stereo not given), C#C[C@]1(O)CC[C@H]2[C@@H]3CCC4=C/C(=N/O)CC[C@@H]4[C@H]3CC[C@@]21CC is higher in “activity change, negative = inhibition” value: 3.29% for the first, 5.71% for the second.

First: CC(O)/C=C/C1(O)C2(C)COC1(C)CC(O)C2 (stereo not given)
Second: COC(=O)[C@]12CCC(C)(C)C[C@@H]1[C@@H]1C(=O)C=C3[C@]4(C)C=C(C#N)C(=O)C(C)(C)[C@@H]4CC[C@@]3(C)[C@]1(C)CC2
The “activity change, negative = inhibition” value of the first is higher: -5.68% for the first, -10.3% for the second.

Going from CC(=O)N1CCCc2cc(S(=O)(=O)N3CCC(C(=O)NCc4ccc(C)cc4)CC3)ccc21 to Cc1ccc(NC(=O)C2CCCN2S(=O)(=O)c2cccc3cccnc23)c(C)c1 (stereo not given), the “activity change, negative = inhibition” value falls from 2.25% to -1.91%.

Going from NC1CCC(Nc2cc(-c3cccc(NCc4cccc(F)c4)n3)c(Cl)cn2)CC1 (stereo not given) to O=c1[nH]c2ccc(C#CCN3CCC(Cc4ccccc4)CC3)cc2[nH]1, the “activity change, negative = inhibition” value falls from 0.142% to -15.1%.

Compared with Cc1ccc(S(=O)(=O)NCc2nc3nc(C)cc(C)n3n2)cc1, Cc1nc2c(C(F)(F)F)cccc2nc1-c1ccc(-c2cccc(S(C)(=O)=O)c2)cc1 is higher in “activity change, negative = inhibition” value: -12.1% for the first, 0.357% for the second.

Compared with COc1ccc(-c2nc(C)c(CCNC(=O)c3ccc(C(F)(F)F)cc3)s2)cc1OC, COc1ccc(-c2cn3c(n2)sc2cc(C(=O)Nc4ccccc4F)ccc23)cc1 is lower in “activity change, negative = inhibition” value: 1.18% for the first, -11.3% for the second.

Going from Nc1nc2c(ncn2[C@@H]2O[C@@H]3COP(=O)(O)O[C@H]3[C@H]2O)c(=O)[nH]1 to CCOC(=O)CSc1nc2c(sc3ccccc32)c(=O)n1CCCN1CCCC1, the “activity change, negative = inhibition” value rises from -2.31% to -0.602%.

Compared with CCC(=O)N[C@@H]1Cc2ccccc2[C@H](c2ccccc2)C1, O=C(C1CCCN(S(=O)(=O)c2cccc3nonc23)C1)N1CCN(c2ccccc2F)CC1 (stereo not given) is lower in “activity change, negative = inhibition” value: 1.26% for the first, -8.31% for the second.

Going from COc1cc(OC)c(NC(=O)c2cc(S(=O)(=O)N3CCCC3)cn2C)cc1Cl to COc1cc(Nc2nc3ccccc3nc2NS(=O)(=O)c2cccc(NC(=O)c3ccc(C)c(OC)c3)c2)cc(OC)c1, the “activity change, negative = inhibition” value falls from -2.25% to -14.2%.

In the case of CC1(C)CCC2(C(=O)OC3OC(COC4OC(CO)C(O)C(O)C4O)C(O)C(O)C3O)CCC3(C)C(=CCC4C5(C)CCC(O)C(C)(C(=O)O)C5CCC43C)C2C1O (stereo not given), the “activity change, negative = inhibition” value is reported as -1.76% [at 20.6 µM].

Going from CC1CCC2C(C)(C)C(O)CCC2(C)C12Cc1c(O)cc3c(c1O2)CN(C(CCC(N)=O)C(=O)O)C3=O (stereo not given) to C[C@H]1CC[C@@H]2N(C1)C[C@@H]1[C@H]([C@@H](O)[C@H](O)[C@]3(O)[C@H]1C[C@@]14OC5(O)[C@@H](C[C@@H](O)[C@@H]31)[C@]4(C)CC[C@@H]5O)[C@]2(C)O, the “activity change, negative = inhibition” value rises from -1.12% [at 53.3 µM] to 4.66% [at 53.3 µM].

Going from C[C@@H]1C[C@@H](O)[C@@]23CO[C@]2(CO)C[C@@H](O)CC3[C@@]12CC(c1ccoc1)OC2=O (stereo not given in full) to C[C@@H]1[C@H](O)[C@@H]2OC(=O)C3=C2[C@H](CCC3)[C@@]12C[C@@H](c1ccoc1)OC2=O, the “activity change, negative = inhibition” value rises from -2.44% [at 53.3 µM] to 1.74% [at 53.3 µM].

First: CC1C(=O)OCC2=CCN3CCC(OC(=O)C(C)(O)C1(C)O)C23 (stereo not given)
Second: CC1(C)C(=O)N2c3ccccc3C(O)(CC(C(=O)O)n3cnc4ccccc4c3=O)C2N1O (stereo not given)
The “activity change, negative = inhibition” value of the first is higher: 7.92% [at 53.3 µM] for the first, 4.36% [at 53.3 µM] for the second.

In the case of CCOc1ccccc1CNC(=O)Nc1cn(CC(C)C)c(=O)c2ccccc12, the Potency is reported as 28.2 µM [activator] (active).
